Source: PubChem BioAssay (NCI)
About 83,000 compounds went through this panel and 20% of them were active in at least one assay; those are over-represented in the sample as a whole.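 A percent growth of 40 corresponds to 60% growth inhibition; 0 means no net growth; -100 means all cells died. Active threshold: below 10.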 The source made the active and inactive calls.

system: HOP-62 NSCLC; assay: NCI-60 one-dose screen, 48 h (100 = growth as untreated, 0 = no growth, -100 = all killed); settings: 10 µM unless noted
Protocol: Growth inhibition of the HOP-62 human Non-Small Cell Lung tumor cell line is measured as a screen for anti-cancer activity. Cells are grown in 96 well plates and exposed to the test compound for 48 hours. Compounds are tested at a single concentration, which is 10^-5 M for most compounds. The reported endpoint is percent growth (GI% or GIPRCNT), where numbers from 0 - 100% represent growth inhibition, and numbers from -100% - 0 represent cell death. For example, a value of 40 represents 60% growth inhibition. A value of 0 means no net growth occurred over the course of the experiment. A value of -40 indicates 40% of cells at the beginning of the experiment died by the end of the experiment. A value of -100 means all cells are dead at the end of the experiment.
NCI-60 Human Tumor Cell Lines Screen was performed using the standard one-dose NCI protocol, which is described in more detail at https://dtp.cancer.gov/discovery_development/nci-60/default.htm.
Compounds with GIPRCNT values below 10 were considered active. Activity score was based on GIPRCNT using the following formula: […]
Score is 0 for GIPRCNT values of 100 or above, 50 for GIPRCNT values of 0, and 100 for GIPRCNT values of -100.

Compound | growth
CCN1C(=O)N(CC)C2SC(N/N=C/c3cccs3)=NC21 (stereo not given) | 32% (inactive)
CCNC(=O)Oc1ccc(/C(=C(/C)c2ccc(Cl)cc2)c2ccc(OCCN(C)C)cc2)cc1 | 80.2% (inactive)
COc1ccc([C@@H]2[C@@H](O)C(=O)N2c2cc(OC)c(OC)c(OC)c2)cc1Cl | 24.5% (inactive)
CN(C)c1ccc(/C=N/Nc2nc(N/N=C/c3ccc(N(C)C)cc3)nc(N3CCOCC3)n2)cc1 | 106% (inactive)
Cc1cn(-c2cc(NC(=O)c3cncc(C#Cc4cnc5ccc(O[C@@H]6CCOC6)nn45)c3)cc(C(F)(F)F)c2)cn1 | -12% (active)
CC1OC(O[C@@H]2[C@H](O)C(CO)OC(O[C@H]3COC(O[C@H]4CC[C@]5(C)[C@H]6CC[C@]78OC[C@@]9(CCC(C)(C)C[C@H]97)[C@H](O)C[C@@]8(C)[C@]6(C)CC[C@H]5C4(C)C)[C@@H](OC4OC(CO)[C@@H](O)[C@@H](O)[C@@H]4O)[C@@H]3O)[C@H]2OC2OC[C@@H](O)[C@@H](O)[C@@H]2O)[C@@H](O)[C@@H](O)[C@H]1O (stereo not given in full) | -81% (active)
N#Cc1c(NC(=O)c2ccc(F)c(Cl)c2)sc2c1CCC(=O)C2 | 8.63% (active)
C/C(=C(/c1ccc(O)cc1)c1ccc(OCCN2CCCCCC2)cc1)c1ccccc1 | 65.8% (inactive)
COc1ccc([C@H]2[C@H](O)C(=O)N2c2cc(OC)c(OC)c(OC)c2)cc1O | 18.9% (inactive)
COc1ccc2oc3c4[nH]c5ccccc5c4c4c(c3c2c1)C(=O)N(O)C4=O | 102% (inactive)
NCCN1CCN(c2nc(-c3ccccc3)nc3nc(-c4ccccc4)oc23)CC1 | 0.341% (active)
COc1cc(-c2noc(C[C@@H](NC(=O)OCc3ccccc3)C(C)C)n2)cc(OC)c1OC | 94.4% (inactive)
O=C(Cn1cc(CN2C(=O)c3ccc([N+](=O)[O-])cc3C2=O)nn1)Nc1ccccc1Br | 109% (inactive)
CC[C@]12C=CCN3CC[C@]4(C(=C(C(=O)OC)C1)Nc1cc5c(cc14)[C@@H]1[C@H](O5)[C@@H](O)[C@@]4(CC)CC(C(=O)OC)=C5Nc6cc(OC)ccc6[C@@]56CCN1[C@@H]46)[C@@H]32 | 24.1% (inactive)
Cc1cnc2nc(NN)[nH]n12 | 93% (inactive)
CCOC(=O)c1ccc(N/C=C/C(=O)c2ccccc2)cc1 | 111% (inactive)
CNC(=O)c1cc(Oc2ccc3nc(NC(=O)c4cc(C)cc(C)c4)sc3c2)ccn1 | 98.6% (inactive)
CS(=O)(=O)c1nccc(-c2c(-c3ccc(F)c(OCc4ccccc4)c3)nc3sccn23)n1 | 105% (inactive)
C[C@H]1[C@H](C)CC[C@]2(COC(=O)c3cccnc3)CC[C@]3(C)C(=CC[C@@H]4[C@@]5(C)CCCNC(C)(C)[C@@H]5CC[C@]43C)[C@H]12 | 99.8% (inactive)
CC(=O)NC(C)(C)C(=O)N1CCC[C@H]1C(=O)NC(C)(C)C(=O)N[C@@H](C)C(=O)NC(C)(C)C(=O)NC(C)(C)C(=O)N[C@@H](CCC(N)=O)C(=O)NC(C)(C)C(=O)N[C@H](C(=O)NC(C)(C)C(=O)NCC(=O)N[C@@H](CC(C)C)C(=O)NC(C)(C)C(=O)N1CCC[C@H]1C(=O)N[C@H](C(=O)NC(C)(C)C(=O)NC(C)(C)C(=O)N[C@@H](CCC(N)=O)C(=O)N[C@@H](CCC(N)=O)C(=O)N[C@H](CO)Cc1ccccc1)C(C)C)C(C)C | 41% [4.25 µM] (inactive)

Compound | growth
NC(=S)N/N=C(/C=C/c1cn(-c2ccccc2)nc1-c1ccc(Cl)cc1)c1cc2ccccc2oc1=O | 43% (inactive)
CCc1ccc(NC(=O)N[C@@H](Cc2cccc(C)c2)C(=O)N[C@@H]2C(=O)N3CCC[C@H]3C(=O)N3CCCC[C@H]3C(=O)N[C@@H](CO)C(=O)N3C[C@H](C)C[C@H]3C(=O)O[C@H]2C)c(F)c1 | 30.5% (inactive)
COc1cc(O)c2c(c1)[C@H]1O[C@@H]1C[C@H](O)[C@H](O)C(=O)/C=C\C[C@H](C)OC2=O | 68.7% (inactive)
CC(=O)NC(C)(C)C(=O)N1CCC[C@H]1C(=O)NC(C)(C)C(=O)N[C@@H](C)C(=O)NC(C)(C)C(=O)N[C@@H](C)C(=O)N[C@@H](CCC(N)=O)C(=O)NC(C)(C)C(=O)N[C@H](C(=O)NC(C)(C)C(=O)NCC(=O)N[C@@H](CC(C)C)C(=O)NC(C)(C)C(=O)N1CCC[C@H]1C(=O)N[C@H](C(=O)NC(C)(C)C(=O)NC(C)(C)C(=O)N[C@@H](CCC(N)=O)C(=O)N[C@@H](CCC(N)=O)C(=O)N[C@H](CO)Cc1ccccc1)C(C)C)C(C)C | 60.6% [4.25 µM] (inactive)
COc1ccc(CCN2C(=O)CSC2=S)cc1OC | 105% (inactive)
Cc1cc(=O)n2nc(-c3cn(C)c4ccc(Cl)cc34)sc2n1 | 85.7% (inactive)
Cc1cc(O)c2c(c1)C(=O)C(c1c(C)cc3c(c1O)C(=O)C=CC3=O)=CC2=O | 98.6% (inactive)
O=C(NCCCNc1cc(-c2cn(-c3ccccc3)nc2-c2cccc(O)c2)ccn1)Nc1cccc(C(F)(F)F)c1 | 43.2% (inactive)
O=C(c1cccc(F)c1)n1ccc2cc(NC(=S)Nc3cccnc3)ccc21 | 106% (inactive)
Cc1ccc(NC(=O)N[C@@H](Cc2cc(F)cc(F)c2)C(=O)NC2C(=O)N3CCC[C@H]3C(=O)N3CCCC[C@H]3C(=O)N[C@@H](C)C(=O)N3C[C@H](C)C[C@H]3C(=O)O[C@H]2C)c(F)c1 (stereo not given in full) | 33.8% (inactive)
C=C1C(=O)O[C@@H]2C[C@@H](C)CCC(=O)[C@](C)(OC(C)=O)C[C@H](OC(=O)/C(C)=C\C)[C@@H]12 | 105% (inactive)
COc1ccccc1/C=C/C=N/NC1=NC2C(S1)N(C)C(=O)N2c1ccccc1 (stereo not given) | 46% (inactive)
CCN(CC)CCN1C(=O)c2c(c3c4cccnc4[nH]c3c3ccc4ccccc4c23)C1=O | 38.4% (inactive)
COc1ccc(N)cc1C(=O)Nc1cccc(-c2cc(=O)c3c(OC)c(OC)c(OC)cc3o2)c1 | 69.6% (inactive)
Oc1ccc(CSc2nnc(-c3ccncc3)n2-c2ccccc2)c2cccnc12 | 17% (inactive)
CNC(=O)c1cc(Oc2ccc3nc(NC(=O)c4cccc(C(F)(F)F)c4)sc3c2)ccn1 | 117% (inactive)
COc1cc(/C=C/C(=O)c2ccc(NC(=O)CSc3nnc(-c4ccc5nc(-c6ccccc6)[nH]c5c4)o3)cc2)cc(OC)c1OC | 114% (inactive)
O=S(=O)(Nc1ccc(-n2cnc3cc(-c4ccc(O)cc4)ccc32)cc1)C1CC1 | 86.8% (inactive)
CCOC(=O)c1c(NCC(=O)Nc2cccc(Cl)c2)sc2c1CCCC2 | 78.6% (inactive)
C=C(C)C(=O)O[C@H]1C[C@@]2(C)OC(=CC2=O)[C@H](C)[C@H](O)[C@H]2OC(=O)C(=C)[C@@H]21 | 93.5% (inactive)
